Most compounds without a hit are left out; they make up all but 12% or so of the library.
JMJD2A Tudor – blocks the human JMJD2A Tudor domain | O75164 | AlphaScreen JMJD2A-Tudor / H3K4me3 peptide binding | Potency, µM (highest dose often 114 µM), without a hit: top-dose activity change, negative = inhibition, hits mostly inhibitors | 390,000 tested, 4.4% active | AID 504339; further: potency means the concentration at half of the fitted maximal effect; on the % scale 0 is the no-effect control and ±100 the full control effect; nearly all actives have a fitted effect of over 50% in size
PLK1 PBD block – inhibitors of human PLK1 polo-box domain binding | P53350 | Plk1 PBD binding of FITC phosphopeptide, fluorescence polarization | Potency, µM, for the others: max response, negative = inhibition, actives largely listed as inhibitors | 360,000 tested, 2.8% active | AID 720504; further: potency means the concentration at half of the fitted maximal effect; series mostly up to about 57 µM; on the % scale 0 is the no-effect control and ±100 the full control effect; nearly all actives have a fitted effect of over 65% in size
Target sequence (P53350 whole entry, looked up, the tested form may be a part): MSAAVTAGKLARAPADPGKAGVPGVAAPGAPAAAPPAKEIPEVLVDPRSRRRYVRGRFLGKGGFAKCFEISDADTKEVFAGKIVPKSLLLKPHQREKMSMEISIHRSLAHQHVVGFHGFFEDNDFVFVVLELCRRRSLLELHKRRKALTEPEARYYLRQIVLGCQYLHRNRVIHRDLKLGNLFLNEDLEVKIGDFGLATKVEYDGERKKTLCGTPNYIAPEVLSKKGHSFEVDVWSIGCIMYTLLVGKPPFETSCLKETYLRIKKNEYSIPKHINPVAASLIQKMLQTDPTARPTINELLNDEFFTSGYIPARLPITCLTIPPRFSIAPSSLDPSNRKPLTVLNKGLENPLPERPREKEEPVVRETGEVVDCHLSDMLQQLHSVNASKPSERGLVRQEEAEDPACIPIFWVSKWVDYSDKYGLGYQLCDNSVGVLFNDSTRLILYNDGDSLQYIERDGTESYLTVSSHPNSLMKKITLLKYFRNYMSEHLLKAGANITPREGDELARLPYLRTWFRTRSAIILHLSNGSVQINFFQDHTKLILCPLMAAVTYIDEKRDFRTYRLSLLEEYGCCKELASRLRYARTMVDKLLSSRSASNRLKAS
BAZ2B inh – inhibitors of human BAZ2B bromodomain | Q9UIF8 | AlphaScreen BAZ2B-H3K14Ac peptide displacement | Potency, µM (series often up to 114 µM), for the others: top-dose activity change, negative = inhibition, most hits filed as inhibitors | 360,000 tested, 4.4% active; further: potency means the concentration at half of the fitted maximal effect; on the % scale 0 is the no-effect control and ±100 the full control effect; nearly all actives have a fitted effect of over 60% in size
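AlphaScreen displacement: compounds (up to 110uM) incubated 30 min at room temperature with a preformed 50 nM BAZ2B/50 nM biotinylated H3K14Ac peptide complex in PBS pH 7.4 with Tween-20. Donor and acceptor beads at 10 ug/mL final added, 20 min light-protected before reading.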
PI5P4K alpha inh – inhibitors of human PI5P4K alpha. P48426. PI5P4Kalpha enzyme, ADP-Glo luminescence, 60 min; stronger effect = lower value. max response, %. 330,000 tested, 1.2% active; active means max response of -50% or lower; inconclusive means between -30% and -50%; inactive means -30% or higher; further: value at the top dose of about 77 µM; on the % scale 0 is the no-effect control and ±100 the full control effect
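Single end-point luminescence (ADP-Glo) quantified ADP from PI5P4Kalpha turnover; ATP 5 microM final, 1 h at RT, 0.1% CHAPS and 0.28 mM EGTA in HEPES pH 7.4.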
HP1b binding inh – inhibitors of HP1-beta chromodomain binding to methylated histone tails; P83916; Potency, µM (titrated, usually from 114 µM), for the others: at the highest dose activity change, negative = inhibition, most hits filed as inhibitors; 390,000 tested, 0.56% active; AlphaScreen HP1-beta / biotin-H3K9me3 peptide binding; further: potency means the concentration at half of the fitted maximal effect; nearly all actives have a fitted effect of over 70% in size
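HP1-beta protein (50 nM final) preincubated 30 min at room temperature with biotinylated H3(1-18)K9me3 peptide (50 nM) in PBS pH 7.4, 0.01% Tween-20, then compound added for 30 min. AlphaScreen streptavidin donor/nickel chelate acceptor beads (10 ug/mL final), 30 min dark, luminescence read.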
G9a block – inhibitors of human histone lysine methyltransferase G9a; G9a H3K9 monomethylation, AlphaScreen, 2 h; Potency, µM (titrated, usually from 102 µM), without a hit: at the highest dose activity, negative = inhibition, most hits filed as inhibitors; 350,000 tested, 8.8% active; AID 504332; further: potency means the concentration at half of the fitted maximal effect; on the % scale 0 is the no-effect control and ±100 the full control effect; nearly all actives have a fitted effect of over 75% in size
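Methyltransferase reactions run at room temperature for 2 h (20 nM enzyme, 500 nM biotin-H3K9 peptide, 20 uM SAM) after a 15 min compound preincubation; product detected by AlphaScreen beads and anti-H3K9me1 antibody.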
Active calls of the source: *; ? = inconclusive; . = no result shown; [ ] = another dose, or the depositor's remark. Unless noted, the call rests on the fitted dose curve; in most records, active means well fitted curve in the direction sought with a large enough effect; inconclusive means small, poorly fitted or top-dose-only effect, or another doubt; inactive means no such curve, though single readings can be large; an effect the other way counts as inactive or inconclusive.

SMILES	JMJD2A Tudor	PLK1 PBD block	BAZ2B inh	PI5P4K alpha inh	HP1b binding inh	G9a block
COP(=O)(OC)C1(O)C(=O)Nc2ccc(Br)cc21 (stereo unspecified)	-14.1%	-13.8%	-4.3%	1.1	25.9%	8.91µM*
CC1CN=C(Nc2ccccc2)S1 (stereo unspecified)	0.0%	-0.4%	3.1%	.	24.9%	-35.4%[59 µM]
O=[N+]([O-])c1cc(Cl)c(O)c(-[n+]2c(-c3ccccc3)cc(-c3ccccc3)cc2-c2ccccc2)c1	?	1.1%	?	-8.2	4.5%	50.1µM*
CCc1ccc(OCC(=O)N2CCN(CCc3ccccn3)CC2)cc1	-13.6%	.	-3.6%	.	43.4%	-2.9%[59 µM]
CCc1ccccc1NC(=O)c1cccn(Cc2ccccc2F)c1=O	-5.5%	.	0.4%	.	27.3%[57 µM]	12.4%[59 µM]
C=CCc1c(C)[nH]c(=S)c(C#N)c1C	5.01µM*	23.8µM*	-35.9%	?	41.3%	1.12µM*
CCSc1nc2n(n1)C(c1ccc(Cl)cc1Cl)C(C(=O)Nc1ccccc1C)=C(C)N2 (stereo unspecified)	-17.3%	.	-1.4%	.	43.9%	-25.6%[59 µM]
O=C1NC(=O)C(=Cc2ccccc2Oc2ccc(F)cc2)C(=O)N1	-1.9%	11.9µM*	16.3%	?	42.4%	10µM*
Cc1ccc2c(c1)CC1(CN2C)C(=O)NC(=O)N(c2ccc(C)c(C)c2)C1=O (stereo unspecified)	-16.5%	-18.6%	-22.6%	-5.6	33.6%	8.91µM*
CC(=O)N1N=C(c2c(O)n(C)c(=O)n(C)c2=O)CC1c1ccccc1 (stereo unspecified)	-29.2%	-6.7%	-21.9%	-0.3	54.7%	39.8µM*
CCc1ccc(OCC(=O)N2CCN(CCc3ccncc3)CC2)cc1	-22.8%	.	9.3%	.	50.8%	-1.5%[59 µM]
CCN1C(=O)NC(=O)/C(=C\c2cn(CC(=O)N3CCCC3)c3ccccc23)C1=O	-14.1%	?	2.3%	-10.5	14.9%	-44.8%
Cc1ccc(S(=O)(=O)Oc2ccccc2C=C2C(=O)NC(=O)NC2=O)cc1	.	4.74µM*	.	?	.	.
O=C1C=CC(=O)c2c1ccc1c2ccc2ccccc21	.	.	.	.	.	5.01µM*
CCCCCN1C(=O)c2cc(OC)ccc2[C@@]2(C(=O)OCC)Cc3cc(Cl)ccc3[C@@H]12	.	4.74µM*	.	-1.5	.	.
CCN1C(=O)NC(=O)/C(=C\c2cn(CC(=O)O)c3ccccc23)C1=O	.	.	-14.0%	.	.	8.5%[2.33 µM]
C=CC[n+]1c(-c2ccc(C)cc2)csc1Nc1c(C)n(C)n(-c2ccccc2)c1=O	-26.8%	-17.3%	?	-7.6	4.3%	17.8µM*
O=C(CCC1CCCN(Cc2cccc3c2OCO3)C1)NCc1ccc(F)c(F)c1 (stereo unspecified)	-6.9%	5.9%	-15.4%	5.2	57.8%	18.7%[12.7 µM]
Cc1cc(C)n(C(=O)c2ccc([N+](=O)[O-])cc2[N+](=O)[O-])n1	-16.7%	-3.1%	?	7.2	11.7%	-4.8%[59 µM]
O=C1NC(=O)C(CCc2ccncc2)(CCc2ccncc2)C(=O)N1CCc1ccccc1	-10.6%	-11.4%	-4.7%	-3.0	5.3%	.
CCOC(=O)C1=CC(=C2C(=O)N(CC)C(=S)N(CC)C2=O)c2ccccc2O1	-26.1%	?	?	-22.1	?	25.1µM*
CCOC(=O)[C@]12Cc3cc(OC)ccc3[C@H]1N(C)C(=O)c1ccccc12	.	?	.	-7.1	.	.
Cc1ccc(-n2nc3c(=O)n(CC(=O)Nc4ccccc4F)nc(C)c3c2C)c(C)c1	-15.1%	.	-1.6%	.	40.4%	-5.1%[59 µM]
CCN(CC)P(=S)(c1c(C)nc2ccccn12)c1c(C)nc2ccccn12	-11.7%	5.32µM*	-4.0%	-14.1	-24.6%	14.1µM*
O=[N+]([O-])O[C@H]1CO[C@H]2[C@H]1OC[C@@H]2O[N+](=O)[O-]	.	.	.	.	.	20.6%[21.5 µM]
COc1cc(OC)c(OC)cc1CNCCc1ccc(F)cc1	63.1µM*	4.1%	-16.9%	3.1	-16.4%	.
CCc1ccccc1NC(=O)NNS(=O)(=O)c1cc(C)ccc1C	-14.4%	5.7%	-0.4%	8.0	20.9%	58.3%
CCn1c(SCC(=O)NCc2ccccc2)nnc1C(CO)NC(=O)c1ccccc1 (stereo unspecified)	-7.2%	-7.1%	-16.5%	-8.9	5.9%	31.6µM*
O=c1n(Cl)c(=O)n(Cl)c(=O)n1Cl	.	.	.	.	.	12.6µM*
CCOC(=O)[C@]12Cc3cc(OC)ccc3[C@H]1N(CCC(=O)OC)C(=O)c1cc(OC)ccc12	.	13.4µM*	.	-4.4	.	.

Screens: PubChem BioAssay, National Center for Advancing Translational Sciences (NCATS)
